# Whole data set: some 25,000 sequences, median “ln(normalized median fluorescence intensity)” near 9.7, cut for the highest 2% near 11. Many of the other results were omitted from the sample, so the highest values are more common in it than they were.
# Tested on: PfAP2-HC AP2 domain (GST-tagged)
# Assay: gcPBM binding intensity (ln(normalized median fluorescence intensity)); higher = stronger DNA binding
# Method in brief: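 GST-fused DNA-binding domains of P. falciparum, expressed in E. coli, were applied at about 25 μg on average for 1 h to an Agilent 4 × 180k array of primer-extended double-stranded 36-bp intergenic genomic probes and negative controls. Binding intensity is the highest Masliner-normalised natural-log median intensity across replicate spots of either probe orientation, measured with Alexa488 anti-GST antibody and a 488 nm scan.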
row,Sequence,gcPBM binding intensity (ln)
1,TACATACACAGACACACACACATATATATATATATA [CACACA_site3557],10.9
2,TATATATATATACCAACACACATACATATATATATA [CACACA_site8530],9.99
3,GTTTGATTAAACTTGACACACATATATATAAATATA [CACACA_site1784],9.65
4,AAAAAAAATATCTATGCATGTAATATTATGATATTG [TGCATGCA_site546],9.58
5,TAAAATTTTTTTGTTTGTACATATATATATATAATA [XGTACX_site5609],9.53
6,AAAATACACGCATACACACACACACCGACACATATA [CACACA_site4523],10.7
7,TGAACATACATCAAAAGTACAAACTCGCATGTTATA [XGTACX_site3320],9.67
8,TACACGCTAAAATACACACACACACCCACATATATA [CACACA_site4153],10.6
9,TTCATATATTTTAAAGCATGCATTCATCTTATAGTT [TGCATGCA_site800],9.71
10,TATTTTTTTCTTACTACACACATATATATGCTTTCC [CACACA_site4058],10
11,TGTATCCATATTTGTTCACACACACCCATATTTATA [CACACA_site9190],10.4
12,ATATAATGACAAGTATAAGTATCACAAAGAAATAAA [CACACA_negctrl_site1403],9.79
13,AAGAATGTTAATAGTACACACAATTATTATATAAAT [CACACA_site3739],9.93
14,AAAAATTATGGACACACACACATATATATATATATT [CACACA_site4717],10.3
15,ATAAGCATCTTTTGTGTGCACATAACAAAAAAAAAA,9.85
16,AAAAAAAACGAACACACACACATTCAATATAAAACA [CACACA_site6170],10.5
17,TTATAACTTTTCACAAGTACATATATATATGTATAA [XGTACX_site2306],9.53
18,GAAAATTTATATTGCACACATAGGGAATAAAAAAAA [CACACA_site2146],9.99
19,AAAAAAAAAAAACACACACACACAAATACATACACA [CACACA_site706],10.7
20,TAAAAAATAAAATAATGTACATATGAATTATATATT [XGTACX_site8398],9.68
21,CCTTTAAGCAAAAACACACACACATATATATATATA [CACACA_site348],10

# — the supplement of paper PMC11417369
